Measured values published in PubChem BioAssay (NCI).
This is part of a sample that, as a whole, favours compounds with a hit. Of some 79,000 tested, about 15% had one in any assay. Activity calls are given as the source filed them. Rule as the data show it: active = growth inhibition above about 70%; inactive = the rest.

Key:
[1] = NCI Yeast Anticancer Drug Screen. Data for the rad50 strain (AID 155);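 also: 0% = growth of vehicle-only cultures of the same strain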; conditions: S. cerevisiae rad50 strain growth inhibition; at 50.0 µM; active compounds read high
In short: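 Genetically altered yeast (DNA repair pathway); compound treatment; growth inhibition vs vehicle ctrl.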

[2] = NCI Yeast Anticancer Drug Screen. Data for the mec2-1 strain (AID 157); conditions: S. cerevisiae mec2-1 strain, at 50.0 µM, active compounds read high
In short: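 Cells of the genetically defined mec2-1 yeast strain are incubated with test compound. Inhibition of growth is calculated against vehicle-treated controls.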

[3] = NCI Yeast Anticancer Drug Screen. Data for the sgs1 mgt1 strain (AID 161);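 also: 0% = growth of cultures given vehicle only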; conditions: S. cerevisiae sgs1 mgt1 strain, at 50.0 µM, active compounds read high
In short: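 Test agents were incubated with a DNA-repair-mutant yeast strain. Growth was then read and compared against vehicle-treated controls.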

[4] = NCI Yeast Anticancer Drug Screen. Data for the cln2 rad14 strain (AID 165);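 also: 0% = growth equal to vehicle treated cultures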; conditions: S. cerevisiae cln2 rad14 strain, at 50.0 µM, active compounds read high
In short: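 The screen exposed genetically defined yeast (cln2 rad14) to test compounds and scored growth inhibition relative to vehicle-treated controls.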

[5] = NCI Yeast Anticancer Drug Screen. Data for the bub3 strain (AID 167); conditions: S. cerevisiae bub3 mutant strain, at 50.0 µM, active compounds read high
In short: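 Yeast carrying a defined mutation is treated with each compound, and growth is compared with that of vehicle-exposed cells to give inhibition.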

[6] = NCI Yeast Anticancer Drug Screen. Data for the mlh1 rad18 strain (AID 175); conditions: S. cerevisiae mlh1 rad18 strain growth inhibition; at 50.0 µM; active compounds read high
In short: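 Compound-treated yeast growth, normalised to vehicle controls. Strain bears defined DNA repair mutations.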

Measured: growth inhibition

CCCCCCCCCCCCCCC(=O)OCCN(C)C
inactive: [1] -3.6% | [2] -18% | [3] 1.45% | [4] -18.2% | [5] 8.35% | [6] -10.1%

CCOC(=O)c1cnc(SCc2ccccc2)[nH]c1=O
inactive: [1] -6.1% | [2] -9.8% | [3] -17.7% | [4] -3.7% | [5] -16.6% | [6] -13.3%

Oc1ccccc1/C=N/n1cnnc1
inactive: [1] 8.55% | [2] 12.2% | [3] -3.5% | [4] -4.85% | [5] -10.3% | [6] -19.2%

COC(=N)Cc1cc(OC)cc(OC)c1
inactive: [1] -2.45% | [2] 6.4% | [3] 7.45% | [4] -12.7% | [5] 21.2% | [6] -6.6%

O=C(O)C(C(=O)O)C1CCCCCC1
inactive: [1] -34.4% | [2] -6.6% | [3] -17.9% | [4] -29.9% | [5] -1.9% | [6] 14.2%

O=C(NCCNCCNC(=O)C(F)(F)F)C(F)(F)F
inactive: [1] -9.75% | [2] -16.9% | [3] -4.4% | [4] 12.8% | [5] -1.5% | [6] -41.6%

O=C(CCC(=O)Nc1ccc(Cl)c(Cl)c1)CC(=O)c1ccc2ccccc2c1
inactive: [1] 22% | [2] 9.6% | [3] 2.45% | [4] 19.9% | [5] 2.2% | [6] -12.1%

OC(c1ccccc1)C1(O)CCCCC1 (configuration not stated)
inactive: [1] -10.8% | [2] -5.25% | [3] -1.7% | [4] -52.5% | [5] -17.1% | [6] 9.75%

Cc1ccccc1-n1c(C)nc2cc(NCC(=O)c3ccccc3)ccc2c1=O
inactive: [1] 32.9% | [2] -9.8% | [3] -2.3% | [4] -0.5% | [5] -1.6% | [6] 4%

CCCCCC(=O)Nc1cc(S(=O)(=O)O)cc2cc(S(=O)(=O)O)cc(O)c12
inactive: [1] -24.1% | [2] -15.2% | [3] -8.85% | [4] 10.7% | [5] -9.85% | [6] -7.7%

CCN(CC)CCOc1cc(C)ccc1C(C)C
inactive: [1] -6.05% | [2] -12.6% | [3] 2.95% | [4] -32% | [5] -8.1% | [6] 26.4%

COc1ccc(C2(C)OC(=O)c3ccccc32)c2ccccc12 (configuration not stated)
inactive: [2] 49.9% | [3] 46.3% | [4] 39.2% | [6] 65.7%
active: [1] 71% | [5] 73.2%

CCCCn1cnc2ccc3[nH]c(C)nc3c2c1=O
inactive: [1] 29.4% | [2] -4.85% | [3] 34.1% | [4] -3.55% | [5] -6.35% | [6] 21.4%

CS(=O)(=O)/C=C/c1ccccc1
inactive: [1] -19.4% | [2] -8.15% | [3] -7.35% | [4] 1.8% | [5] -2.1% | [6] 0.75%

CC1(C)C2CCC(C2)C1/C=C1/SC(=S)NC1=O (configuration not stated)
inactive: [1] -6.2% | [2] -1.55% | [3] 1.55% | [4] 49% | [5] 17.8% | [6] 2.85%

CCCCSc1nc2ccc(N=Cc3ccccc3O)cc2s1
inactive: [1] -19.6% | [2] -11.2% | [3] -4.45% | [4] -17.7% | [5] -5.75% | [6] -22.4%

Cc1ccccc1SCC(N)=O
inactive: [1] 6.55% | [2] 9.1% | [3] -0.85% | [4] -12.1% | [5] 5.35% | [6] -0.7%

CCCCCCCCCC(=O)N/N=C/c1ccco1
inactive: [1] 51.7% | [2] 59.6% | [3] 63% | [4] 44.9% | [5] 69.4%
active: [6] 78%

CC(C)CCC1(C2CCOCC2)NC(=O)NC1=O (configuration not stated)
inactive: [1] -9.85% | [2] -6.6% | [3] -4.85% | [4] -26.6% | [5] -7.55% | [6] 0.95%

CC(C)CCC(=O)O
inactive: [1] -8.45% | [2] -9.1% | [3] -4.4% | [4] -9.6% | [5] 3.8% | [6] -10.4%

COC1CCC(C(C)=O)C(C#N)(C#N)C1(C#N)C#N (configuration not stated)
inactive: [1] -6.3% | [2] -1.25% | [3] -12.1% | [4] -4.95% | [5] -12.5% | [6] -13.8%

O=C(NO)C(=O)Nc1ccc(Cl)cc1[N+](=O)[O-]
inactive: [1] 47% | [2] 28.4% | [3] 36.5% | [4] 42% | [5] 49.1% | [6] 44.7%

O=C(O)/C(Br)=C(\Br)c1ccccc1
inactive: [1] 23.9% | [2] 15.8% | [3] 14.6% | [4] 14.4% | [5] 1.55% | [6] 12.5%

CC(=O)NC1CC(=O)N(c2ccccc2)C1=O (configuration not stated)
inactive: [1] 16.4% | [2] 7.8% | [3] 12.2% | [4] 5.9% | [5] -1.8% | [6] -19.1%

CCOC(=O)C(C)Oc1ccc(Cn2ccnn2)cc1 (configuration not stated)
inactive: [1] -20.1% | [2] -1.25% | [3] 15.9% | [4] -4.05% | [5] 3.1% | [6] 6.25%

CNC(=O)C1NCCc2cc(OC)c(OC)cc21 (configuration not stated)
inactive: [1] 21.9% | [2] -22% | [3] 20.7% | [4] 13.2% | [5] 10.4% | [6] 20.6%

CCOC(=O)c1[nH]c(CC(=O)O)c(C(=O)OCC)c1C
inactive: [1] -6.8% | [2] 3% | [3] 9% | [4] -44.9% | [5] 3.9% | [6] 5.1%

c1ccc(Cc2ccc3ccccc3c2)cc1
inactive: [1] 35.3% | [2] 14.6% | [3] 11.8% | [4] -26.6% | [5] 12.2% | [6] 50.2%

Nc1c2ccccc2nc2c(C(=O)Nc3ccc(S(N)(=O)=O)cc3)cccc12
inactive: [1] 16.4% | [2] -8.9% | [3] -1.45% | [4] 19% | [5] -2.45% | [6] 1.05%

O=C(O)c1cccc2c1cc(Br)c1ccccc12
inactive: [1] 22.6% | [2] 23.2% | [3] 32% | [4] -42.5% | [5] 15.8% | [6] 24.7%

CCCCCCC(C)OC(=O)CCl (configuration not stated)
inactive: [1] -0.55% | [2] -6.4% | [3] 2.25% | [4] 6.1% | [5] 1.25% | [6] 0.95%

CN(C)CCN=C1Nc2ccccc2C(=S)N2CSCC12 (configuration not stated)
inactive: [1] -0.75% | [2] 17.1% | [3] -10.4% | [4] -2.05% | [5] 5.85% | [6] 11.9%

COc1ccc(C2c3cc4c(cc3OC3(N5CCCC5)CCCC23)OCO4)c(OC)c1 (configuration not stated)
inactive: [1] 0.85% | [2] -6.8% | [3] -1.5% | [4] 14.2% | [5] 15.2% | [6] 11.6%

CC(C)NS(=O)(=O)c1ccccc1
inactive: [1] 19.4% | [2] -3.1% | [3] 10.6% | [4] 6.75% | [5] 0.6% | [6] 26.9%

O=C1CCC(c2ccccc2)(c2ccccc2)CC1
inactive: [1] 31.8% | [2] -24.6% | [3] -16.1% | [4] -15.5% | [5] 0.15% | [6] 17.5%

CC(C)SC(C)(NC(=O)C1C(C)(C)CCC1(C)C)C(=O)O (configuration not stated)
inactive: [1] -52.6% | [2] 1.45% | [3] -24.6% | [4] 1.5% | [5] 5.45% | [6] -49.5%

O=C(O)CNC(=O)NC(Cc1ccccc1)C(=O)O (configuration not stated)
inactive: [1] 9.1% | [2] 12.4% | [3] -0.45% | [5] 18.6% | [6] 8%
active: [4] 71.5%

CCCCC(CC)CO (configuration not stated)
inactive: [1] -12.4% | [2] -25% | [3] -32.7% | [4] -108% | [5] -16.5% | [6] -20.3%

COc1ccc(OC)c(/C=C/c2cnnc3ccccc23)c1
inactive: [1] 12.6% | [2] 12.8% | [3] 19.2% | [4] -2.95% | [5] 6.75% | [6] 32%

C/C(=C\c1ccc(OCCN2CCOCC2)cc1)c1ccc2c(c1)C(C)(C)CCC2(C)C
inactive: [1] -3.2% | [2] -11.9% | [3] 16.1% | [4] -4.95% | [5] -20.6% | [6] -25.9%

Cc1cc(Cl)c(Cl)cc1NC(=O)c1ccccc1Cl
inactive: [1] 1.55% | [2] -11.3% | [3] 4% | [4] -9.25% | [5] 8.9% | [6] -5.25%

O=C(C[n+]1ccc2ccccc2c1)c1ccc(Br)cc1
inactive: [1] -17.1% | [2] 12.3% | [3] 1.8% | [4] -0.65% | [5] -11.9% | [6] 28.9%
